{
  "source": "PubChem BioAssay (NCATS)",
  "note": "The source made the active and inactive calls. No rule for the calls is given here. Potency is read from the fitted curve at half-maximal effect.",
  "data": [
    {"test_system": "HIV-1 nucleocapsid protein NCp7 (binding to TG oligonucleotide)", "assay": "HIV Nucleocapsid (AID 346);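 also: potency is for inhibitors that block NC binding and lower polarization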", "conditions": "HIV-1 NC / fluorescein-TGTGTGTG probe, fluorescence polarization", "procedure,_shortened": "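NCp7 100 nM + fluorescein TG4xF 10 nM; Hepes pH 7.5/250mM NaCl/1uM ZnCl2/0.004% PEG 20000; 1 hr RT; FP, 45 s exposure; oligo-only wells as negative control.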", "values": [
      {"smiles": "c1nc(N2CCNCC2)c2cc(-c3ccc4c(c3)OCO4)ccc2n1", "Potency": "> 20 µM (inactive)"},
      {"smiles": "COc1ccc2[nH]cc(CCNc3ncncc3-c3ccccc3C(F)(F)F)c2c1", "Potency": "> 20 µM (inactive)"},
      {"smiles": "O=c1c(-c2cccc(F)c2)nc2cncnc2n1-c1ccccc1", "Potency": "> 20 µM (inactive)"},
      {"smiles": "Cc1noc(C)c1-c1nccc(NCc2cccs2)n1", "Potency": "> 20 µM (inactive)"},
      {"smiles": "O=C(Nc1ccccc1)N1CC2(CCN(C(=O)c3ccncc3)CC2)C1", "Potency": "> 20 µM (inactive)"},
      {"smiles": "COc1cccc(-c2cncnc2NCc2cccnc2)c1", "Potency": "> 20 µM (inactive)"},
      {"smiles": "CC(=O)N1CCC2(CC1)CN(Cc1ccc(C#N)cc1)C2", "Potency": "> 20 µM (inactive)"},
      {"smiles": "COc1ccc(NC(=O)N2CC3(CCN(C(=O)c4cccc(F)c4)CC3)C2)cc1", "Potency": "> 20 µM (inactive)"},
      {"smiles": "COCC(=O)N1CCC2(CCCN(C(=O)Nc3ccc(OC)cc3)C2)CC1", "Potency": "> 20 µM (inactive)"},
      {"smiles": "c1csc(CNc2ccnc(-c3ccc4c(c3)OCO4)n2)c1", "Potency": "> 20 µM (inactive)"},
      {"smiles": "COc1ccc(CNc2ccnc(-c3cccc(NS(C)(=O)=O)c3)n2)c(OC)c1", "Potency": "> 20 µM (inactive)"},
      {"smiles": "Cc1nc2cnc(N3CCNCC3)nc2n(CCC#N)c1=O", "Potency": "> 20 µM (inactive)"},
      {"smiles": "COc1ccc(C(=O)N2CCC3(CC2)CN(c2cccc(-c4ccccc4)c2)C3)cc1", "Potency": "> 20 µM (inactive)"},
      {"smiles": "O=C(c1ccco1)N1CCC[C@@]2(CCN(c3cccc(-c4ccccc4)c3)C2)C1", "Potency": "> 20 µM (inactive)"},
      {"smiles": "Cc1cnc(CNc2cc(-c3ccc(C(=O)N(C)C)cc3)ncn2)cn1", "Potency": "> 20 µM (inactive)"}
    ]}
  ]
}
